Most compounds without a hit are left out; they make up all but 3.8% or so of the library.
tim10-1 inh: growth inhibitors of tim10-1 mutant yeast, primary screen, luminescence, uHTS | S. cerevisiae tim10-1 ts strain growth, BacTiter-Glo, 24 h | inhibition, % at 20 µM | hit rate 2.2% among 330,000 | AID 463190, 2010;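 active = inhibition of at least 40%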;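 also: mutant grown at 25 °C; 0% = DMSO wells with yeast and 100% = wells holding no yeast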
CR mimetic SO: reduction of superoxide in aged yeast, primary screen, HTS; S. cerevisiae aged cells, superoxide DHE fluorescence; stronger effect = lower value; superoxide response (% of plate mean), % at 10 µM; hit rate 0.18% among 330,000;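 active = superoxide response under a set limit, about three screen SD below normal, cut at about 65% in these data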;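 also: yeast aged for seven days with compound at 30 °C before DHE staining; 100% = average MFI of all compound-treated wells on the plate with controls excluded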
TIM10 inh: growth inhibitors of isogenic TIM10 control yeast, primary screen, counter-screen for tim10-1 yeast inhibitor project, luminescence, uHTS; S. cerevisiae TIM10 strain growth, BacTiter-Glo luminescence, 24 h; inhibition, % at 10 µM; hit rate 1.4% among 330,000; AID 463195, 2010;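 active = inhibition of 40% or more at the single tested concentration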;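 also: wild-type TIM10 isogenic control strain grown at permissive 25 °C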
tim23-1 inh: growth inhibitors of tim23-1 mutant yeast, primary screen, luminescence, uHTS. S. cerevisiae tim23-1 growth, BacTiter-Glo luminescence, 24 h. inhibition, % at 20 µM. hit rate 1.3% among 330,000;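 active = growth inhibition of the mutant yeast at or above 50%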;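 also: temperature-sensitive mutant grown at 25 °C; plate controls were DMSO-treated mutant yeast for no effect and medium wells lacking yeast for full effect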
NALP3 yeast inh: NALP3 inflammasome inhibitors in reconstituted yeast, primary screen, luminescence, uHTS. Yeast reconstituted NLRP3/ASC/caspase-1, beta-gal luminescence, 24 h. inhibition, % at 10 µM. hit rate 0.39% among 330,000;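 active = inhibition of 50% or more; inactive = inhibition below 50%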;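 also: plate controls were induced DMSO wells for no effect and uninduced yeast grown without galactose for full effect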
NALP3 yeast conf: NALP3 inhibitors retested in yeast, confirmation, luminescence, single concentration; inhibition, % at 10 µM; yeast expressing human NALP3; shares compounds with NALP3 yeast inh; hit rate 81% among 1,300; in the data active = inhibition above about 48%
Casp1-ASC yeast: CASP1-PYCARD signaling inhibition in yeast, confirmatory test, counterassay for NLRP3 inhibitor program, one-dose; yeast expressing Caspase-1-ASC, luminescence counter screen; hit rate 66% among 1,000; inhibition, % at 10 µM; AID 488784, 2010; shares compounds with NALP3 yeast inh
NALP3 yeast rt: NALP3 inhibitors in yeast, repeat test, confirmation, luminescence, single concentration, retest; hit rate 53% among 1,000; AID 488794, 2010; shares compounds with NALP3 yeast inh; yeast expressing human NALP3, luminescence read-out; inhibition, % at 10 µM
tim10-1 confirm: growth inhibitors of tim10-1 mutant yeast, confirmation, single concentration, luminescence, S. cerevisiae. hit rate 56% among 7,400. AID 463213, 2010. inhibition, % at 20 µM. S. cerevisiae tim10-1 ts strain growth, BacTiter-Glo, 24 h. shares compounds with tim10-1 inh;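 active = inhibition of yeast growth at or above a set limit in either of two repeat tests at 20 µM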;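 also: tim10-1 mutant grown at permissive 25 °C to find synthetic lethal compounds; 0% = DMSO yeast wells and 100% = medium wells without yeast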
tim10 confirm: growth inhibitors of wild-type TIM10 yeast, confirmation, counter-screen for tim10-1 synthetic lethality project, single concentration, luminescence, S. cerevisiae; S. cerevisiae tim10 strain growth, BacTiter-Glo luminescence, 24 h; shares compounds with TIM10 inh; AID 463215, 2010; hit rate 63% among 4,600; inhibition, % at 10 µM;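 active = inhibition of yeast growth at or above a set limit in either of two replicates at 10 µM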;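 also: this counterscreen used the strain with wild-type TIM10; 0% = yeast with DMSO and 100% = medium wells lacking yeast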
tim23-1 confirm: tim23-1 mutant yeast growth inhibitors, confirmation, luminescence, single concentration | shares compounds with tim23-1 inh | S. cerevisiae tim23-1 growth, BacTiter-Glo luminescence, 24 h | inhibition, % at 20 µM | hit rate 83% among 4,400 | AID 463218, 2010;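 active = inhibition above about 39% in either of two replicate wells at 20 µM, limit read from the data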;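 also: temperature-sensitive tim23-1 mutant grown at 25 °C; 0% = DMSO wells with yeast and 100% = medium wells without yeast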
An asterisk follows results filed as active. Rule as the data show it, unless noted: active = inhibition above about 50%; inactive = the rest.

Results for CC(C)(C)C(=O)O[C@H]1CC[C@@]2(C)C(=CC(=O)C3C2CC[C@]2(C)C(=O)CCC32)C1 (stereo partly specified) ?
tim10-1 inh: 7.8; CR mimetic SO: 99.5; TIM10 inh: 18.1; tim23-1 inh: 3.6; NALP3 yeast inh: 32.2

Results for Nc1c2c(nc3sc4c(c13)CCCCC4)CCCC2 ?
tim10-1 inh: 8.8; CR mimetic SO: 112.0; TIM10 inh: 30.1; tim23-1 inh: 31.9; NALP3 yeast inh: 63.3*; NALP3 yeast conf: 79.0*; Casp1-ASC yeast: 39.2; NALP3 yeast rt: 40.5

Results for N#CC(C#N)=Cc1ccc(O)c(O)c1 ?
tim10-1 inh: 21.7; CR mimetic SO: 86.3; TIM10 inh: 1.1; tim23-1 inh: 11.6; NALP3 yeast inh: 3.5

What do the screens show for `COc1ccc(C[C@H]2NC[C@H](O)[C@H]2OC(C)=O)cc1`?
tim10-1 inh: 72.7*; CR mimetic SO: 92.3; TIM10 inh: 75.0*; tim23-1 inh: 35.8; NALP3 yeast inh: 98.0*; NALP3 yeast conf: 99.0*; tim10-1 confirm: 69.5*; tim10 confirm: 81.0*

How did Cc1ccc(CCN2CC(C(=O)N3CCC4(CC3)OCCO4)CC2=O)cc1 (stereo unspecified) do in these assays?
tim10-1 inh: 3.6; CR mimetic SO: 93.8; TIM10 inh: 11.4; tim23-1 inh: 9.5; NALP3 yeast inh: 16.3

What do the screens show for `CN(C)C(=O)Oc1ccc2oc(=O)cc(-c3cc4ccccc4o3)c2c1`?
tim10-1 inh: 40.0; CR mimetic SO: 98.8; TIM10 inh: 19.4; tim23-1 inh: 29.1; NALP3 yeast inh: 20.1; tim10-1 confirm: 8.3

Results for CN1C(C(=O)N2CCC3(CC2)OCCO3)=CC(c2ccc(F)cc2)=NS1(=O)=O ?
tim10-1 inh: 15.3; CR mimetic SO: 109.0; TIM10 inh: -0.5; tim23-1 inh: 18.7; NALP3 yeast inh: 4.4

Results for C[C@H](O)[C@H]1CC[C@H]2[C@@H]3CCC4=CC(=O)CC[C@]4(C)[C@H]3CC[C@]12C ?
tim10-1 inh: -27.9; CR mimetic SO: 83.8; TIM10 inh: -92.7; tim23-1 inh: 13.4; NALP3 yeast inh: 52.0*; NALP3 yeast conf: 72.7*; Casp1-ASC yeast: 41.6; NALP3 yeast rt: 40.0

Results for C[C@]12CCC3C(CC[C@H]4C[C@H](O)CC[C@]34C)C1C[C@H](O)[C@@H]2O (stereo partly specified) ?
tim10-1 inh: 4.9; CR mimetic SO: 83.8; TIM10 inh: -0.1; tim23-1 inh: 31.4; NALP3 yeast inh: 51.4*; NALP3 yeast conf: 49.5*

Results for CN(C)C1(c2nnnn2CCOC(=O)Nc2ccc(Cl)cc2)CCCCC1 ?
tim10-1 inh: 40.9*; CR mimetic SO: 102.0; TIM10 inh: 29.5; tim23-1 inh: 45.2; NALP3 yeast inh: -0.2; tim10-1 confirm: 37.0*

What do the screens show for `CCCCCC[N+](=O)[O-]`?
tim10-1 inh: 4.2; CR mimetic SO: 81.0; TIM10 inh: 3.8; tim23-1 inh: -1.9; NALP3 yeast inh: 8.6

What do the screens show for `CCOC(=O)N(c1ccccc1)P1(=S)OCCO1`?
tim10-1 inh: -1.5; CR mimetic SO: 92.3; TIM10 inh: -8.9; tim23-1 inh: 6.1; NALP3 yeast inh: 3.7

Results for C[C@]12CCC3C(CC[C@H]4C[C@H](O)CC[C@]34C)C1CC(=O)[C@@H]2O (stereo partly specified) ?
tim10-1 inh: -5.0; CR mimetic SO: 83.3; TIM10 inh: -19.3; tim23-1 inh: 21.8; NALP3 yeast inh: 49.4

Results for CC12CCC(=O)C=C1CCC1C2CCC2(C)C(O)CCC12 (stereo unspecified) ?
tim10-1 inh: 5.7; CR mimetic SO: 79.2; TIM10 inh: -20.4; tim23-1 inh: 17.3; NALP3 yeast inh: 39.2

How did CCc1cc2c(s1)NC(=O)CN=C2c1cccs1 do in these assays?
tim10-1 inh: 4.4; CR mimetic SO: 102.5; TIM10 inh: -2.9; tim23-1 inh: -5.3; NALP3 yeast inh: 10.1

How did CCN(CCNc1ccc([N+](=O)[O-])c2cccnc12)S(=O)(=O)c1ccc(Cl)cc1 do in these assays?
tim10-1 inh: 11.9; CR mimetic SO: 85.3; TIM10 inh: 1.7; tim23-1 inh: 7.9; NALP3 yeast inh: 50.0*; NALP3 yeast conf: 64.9*; Casp1-ASC yeast: 37.0; NALP3 yeast rt: 34.5

Results for C[C@H]1C[C@@H](C)C(=O)[C@@H]([C@H](O)CC2CC(=O)NC(=O)C2)C1 ?
tim10-1 inh: 58.3*; CR mimetic SO: 102.8; TIM10 inh: 72.1*; tim23-1 inh: 77.1*; NALP3 yeast inh: 98.1*; NALP3 yeast conf: 99.2*; Casp1-ASC yeast: 99.7*; NALP3 yeast rt: 98.6*; tim10-1 confirm: 22.9; tim10 confirm: 62.9*; tim23-1 confirm: -10.5

Results for C[C@]12CCC3C(CC[C@H]4CC(=O)CC[C@]34C)C1CCC2=O (stereo partly specified) ?
tim10-1 inh: -40.6; CR mimetic SO: 71.4; TIM10 inh: -43.7; tim23-1 inh: -23.7; NALP3 yeast inh: 60.7*; NALP3 yeast conf: 55.9*

Results for Cc1c2ccncc2c(C)c2c1[nH]c1ccccc12 ?
tim10-1 inh: 62.9*; CR mimetic SO: 96.9; TIM10 inh: 57.3*; tim23-1 inh: 56.4*; NALP3 yeast inh: 82.0*; NALP3 yeast conf: 93.5*; Casp1-ASC yeast: 71.8*; NALP3 yeast rt: 40.5; tim10-1 confirm: 30.6; tim10 confirm: 69.6*; tim23-1 confirm: 62.4*

How did CN(C)C(Cc1ccccc1)C(=O)c1ccc(-c2ccccc2)cc1 (stereo unspecified) do in these assays?
tim10-1 inh: 29.3; CR mimetic SO: 90.7; TIM10 inh: -18.1; tim23-1 inh: 22.4; NALP3 yeast inh: 56.4*; NALP3 yeast conf: 67.5*; Casp1-ASC yeast: 55.3*; NALP3 yeast rt: 62.4*

Compound activity: PubChem, several laboratories
